Screens deposited in PubChem BioAssay by National Center for Advancing Translational Sciences (NCATS).
Pf growth 48h: inhibits P. falciparum growth in the first generation, 48 h; P. falciparum luciferase growth in erythrocytes, 48 h; Potency, µM (doses to about 28.7 µM), for the others: at the highest dose activity change, negative = inhibition, most hits filed as inhibitors; 5.9% of 310,000 active; note: potency is the fitted concentration of half-maximal effect; % is set by controls: 0 for no effect and ±100 for the full control effect
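Compounds are pin-transferred into medium, infected erythrocytes (2% hematocrit, 0.1% parasitemia final) are added, and plates sit one parasite generation at 37 C in 5% CO2. Detection reagent is then added and luminescence measured.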
AMA1 RON2 block: disrupts binding of P. falciparum AMA1 to RON2; AlphaScreen AMA1-biotinylated RON2 peptide binding; Potency, µM (top dose mostly 58.2 µM), inactives show at the highest dose activity change, negative = inhibition, usual class: inhibitors; 0.2% of 360,000 active;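 note: potency is the fitted concentration of half-maximal effect; 0% = vehicle wells and -100% = peptide control; nearly all actives have a fitted effect of over 45% in size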
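AMA1 (3D7) with his tag at 25 nM final met compounds first, then biotinylated RON2 peptide at 25 nM; detection used donor plus acceptor beads, 10 µg/mL apiece, read by AlphaScreen after 30 min at room temperature.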
Cycloheximide cs: counter-screen for Shiga toxin inhibitors: cycloheximide protein synthesis inhibition; cell reporter, cycloheximide protein synthesis inhibition counterscreen; max response, %; 12% of 300,000 active; AID 2314; in the data active = max response mostly above about 13%, no sharp cut-off; inactive = mostly below about 14%; note: read at 38.3 µM for the half of the compounds with a filed dose; 0% is about no effect
Pf growth 96h: P. falciparum growth inhibition at 96 hours | P. falciparum luciferase reporter growth, 96 h | Potency, µM (titrated, usually from 28.7 µM), inactives show at the top dose activity change, negative = inhibition, hits mostly inhibitors | 6.9% of 320,000 active | AID 504834; note: potency is the fitted concentration of half-maximal effect; % is set by controls: 0 for no effect and ±100 for the full control effect
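Erythrocytes infected with luciferase-expressing P. falciparum were dispensed at 2% hematocrit and 0.05% parasitemia (final), then incubated with compounds 96 hours at 37 C in 5% CO2. Luminescence after detection reagent addition reported growth.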
SARS PLpro yeast: inhibitors of SARS-CoV papain-like protease in yeast; S. cerevisiae expressing SARS-CoV PLpro, growth rescue; Potency, µM (highest dose often 32.9 µM), without a hit: at the highest dose activity, positive = growth rescue, most hits filed as activators; 0.19% of 330,000 active; AID 485353; calls by dose curve; note: potency is the fitted concentration of half-maximal effect; 0% is about no effect; nearly all actives have a fitted effect of over 55% in size
Shiga toxin inh: inhibitors of Shiga toxin in Vero cells; Vero cells, Shiga toxin protein synthesis inhibition reporter; AID 2315; 9.2% of 290,000 active; inhibition, % at 38.7 µM; in the data active = inhibition mostly above about 28%, no sharp cut-off; inactive = mostly below about 43%; note: 0% is about no effect
Starred values were filed as active, the others as inactive; i = inactive; ? = inconclusive; nt = no result shown; [ ] = remark or other dose. Compounds with a hit are over-represented: about 19% of the library has one in this group of screens. Unless noted, calls come from the whole dose curve; as a rule, active = well fitted curve in the direction sought with a large enough effect; inconclusive = small, poorly fitted or top-dose-only effect, or another doubt; inactive = no such curve, though single readings can be large; an effect the other way counts as inactive or inconclusive.

SMILES	Pf growth 48h	AMA1 RON2 block	Cycloheximide cs	Pf growth 96h	SARS PLpro yeast	Shiga toxin inh
Cc1ccc(/C=C/C(=O)c2ccc([N+](=O)[O-])o2)cc1	?	-3.4%	nt	-9.2%	0.1%	nt
CC(=O)OC(COC1C[C@@H]2CC[C@@]1(C)C2(C)C)C[N+]1(C)CCCCC1 (some centres undefined)	3.29µM*	5.5%	-2.3	2.94µM*	0.5%	5.1
COc1ccccc1N1CCN(/N=C/c2cc(OC)c(OC)c(OC)c2)CC1	31.7%	-32.2%	9.0	?	9.0%	15.1
CCc1c(-c2ccccc2)nc2sc3c(c2c1N)CCCC3	-10.6%	-3.0%	19.3*	?	-4.7%	63.8
Cc1cc(SCC(=O)c2cccc([N+](=O)[O-])c2)nc(=O)[nH]1	32.1%	-15.7%	34.6*	-19.7%	-5.6%	80.1*
Cc1ccsc1C(=O)Nc1ccc(O)c(-c2nc3ccccc3s2)c1	41.0%[5.75 µM]	6.5%	18.3*	63.0%[5.75 µM]	-0.4%	44.7
CCC[C@H]1CN(c2ccc(OC)cc2)C(=O)[C@@H]1CC(=O)NC	nt	0.7%	nt	nt	nt	nt
CCc1ccc(NC(=O)N(CCCOC(C)C)C2CCN(C(C)=O)CC2)cc1	?	2.1%	0.4	11.0%	2.8%	-6.2
CCc1ccccc1NC(=O)NCc1ccc2c(c1)OCO2	13.3%	-0.6%	3.9	9.4%	4.7%	0.9
COc1cc(C(=O)NCC(c2ccco2)N2CCOCC2)cc(OC)c1OC (centres undefined)	?	-0.5%	nt	5.1%	0.8%	nt
O=C(CCBr)Nc1cccc2cccnc12	nt	nt	4.4	nt	nt	4.1
O=C1NC(Cc2ccc(O)cc2)c2nc3ccc(F)cc3c(=O)n2-c2cc(Cl)ccc21 (centres undefined)	nt	0.0%	nt	nt	nt	nt
COc1ccccc1N1CCN(/N=C/c2cc([N+](=O)[O-])ccc2Cl)CC1	-8.3%	?	-0.4	-10.2%	2.6%	-7.2
CC(=O)N1N=C2/C(=C/c3ccccc3)CCCC2C1c1ccccc1 (centres undefined)	113.3%	-4.0%	48.2*	?	-0.7%	71.6*
O=C(COc1ccc2ccccc2c1)NNC(=O)c1cnccn1	14.7µM*	49.4%	-2.9	9.28µM*	14.0%	-7.0
CC1CCC(C(C)C)C(OC(=O)C[n+]2cc(-c3ccc(Cl)cc3)n3c2CCC3)C1 (centres undefined)	?	2.0%	-3.8	?	1.9%	8.8
Clc1cccc(-c2nnc(-c3ccno3)o2)c1	-0.2%	0.0%	24.5	-8.5%	-0.4%	21.6
O=C(Nc1ccccc1N1CCOCC1)C1Cc2ccccc2CN1C(=O)c1ccco1 (centres undefined)	10.4µM*	-11.4%	-3.2	nt	2.0%	-12.8
Oc1ccc(Cl)c2cccnc12	13.5µM*	5.5%	nt	12µM*	nt	nt
CC1CN(C(=S)Nc2ccccc2C(F)(F)F)CC(C)O1 (centres undefined)	-17.5%	12.8%	0.5	75.0%	-4.4%	-10.9
CCN(CC)C(=O)Cn1cc(C(=O)C(=O)NCCCN2CCOCC2)c2ccccc21	7.0%	1.8%	1.0	10.1%	2.6%	-6.4
O=C(/C=C/c1ccccc1Cl)Nc1cccc(S(=O)(=O)NC2=NCCCCC2)c1	0.0%	33.2%	23.0*	?	-3.4%	64.6*
COc1ccc(C(=O)c2ccccc2C(=O)c2ccccc2)cc1	nt	13.1%	nt	nt	nt	nt
CCc1ccc(Nc2n[n+](-c3ccccc3)c(/C=C/c3ccccc3)s2)cc1	?	nt	0.4	1.17µM*	-1.3%	-2.4
Cc1nc2c(Cl)c(C)nn2c2c1CCC2	?	2.1%	11.0	-13.6%	0.2%	-10.8
SMILES	Pf growth 48h	AMA1 RON2 block	Cycloheximide cs	Pf growth 96h	SARS PLpro yeast	Shiga toxin inh
Cc1cccc(C)c1N1CCN(C(=O)Cn2cncn2)CC1	-12.7%	-4.7%	11.4	9.2%	-4.8%	-8.9
Cc1ccccc1C(=O)NNC(=O)/C=C\C(=O)O	33.5%	147.5%	38.4*	0.0%	-1.8%	83.1*
CCOC(=O)CC(=O)CSc1nnc(Cn2c(=O)sc3ccccc32)n1C	-13.2%	-0.6%	-3.0	108.3%	-2.7%	-17.0
N=c1c(C(=O)NCCc2ccccc2)cc2c(=O)n3ccccc3nc2n1CC1CCCO1 (centres undefined)	2.08µM*	5.8%	-5.1	?	2.1%	-11.1
CCCC(=O)NC(c1ccco1)c1cc(Cl)c2cccnc2c1O (centres undefined)	11.7µM*	-42.7%	-2.7	nt	-27.6%	-24.7
O=C(Nc1cc(S(=O)(=O)Nc2ccc(Cl)cc2)ccc1N1CCCCC1)c1ccc(F)cc1Cl	?	-2.1%	18.6	6.57µM*	-7.4%	-3.4
O=C(O)c1cccc(N/N=C/C2=C(Cl)c3cc(Cl)ccc3SC2)c1	i	0.7%	65.0*	8.28µM*	-4.0%	129.0*
O=C(NC12CC3CC(CC(C3)C1)C2)c1ccc(N2CCNCC2)c([N+](=O)[O-])c1	5.22µM*	-2.0%	-2.6	?	0.0%	-9.7
Cc1ccc2cc(C#N)c(N3CCN(C)CC3)nc2c1	2.2%	0.7%	-3.4	1.2%	-1.1%	-5.5
Cc1cccc(N(Cc2cc3ccc(C)cc3[nH]c2=O)S(=O)(=O)c2ccccc2)c1	?	0.2%	13.7	?	4.3%	15.3
Nc1cc(=O)[nH]c(SCC(=O)N2N=C(c3ccc(Cl)cc3)CC2c2ccco2)n1 (centres undefined)	-26.3%	-12.1%	11.3	-15.5%	-0.8%	22.5
C/C(=C\C(=O)c1ccccc1)NCc1ccc(F)cc1	?	6.8%	59.6*	?	-1.3%	109.8*
CC(C)NC(=O)CC(=O)NN=C1CCCCC1	24.2%	40.3%	-6.5	-2.9%	0.7%	12.6
Cc1cc(C)nc(Nc2ccc(N3CCCC3)cc2)n1	?	31.6µM*	30.3*	nt	2.6%	90.3*
COc1c(S(=O)(=O)NCCN2CCOCC2)ccc(Cl)c1Cl	12.0%	0.9%	-2.5	nt	12.4%	-16.5
Cc1cc(NC(=O)c2cccc(S(=O)(=O)N3CCCCC3)c2)no1	?	-1.9%	9.3*	20.6%	1.0%	10.7
O=C(O)c1cccc(Nc2nc(-c3ccccc3)nc3ccccc23)c1	-3.4%	-5.0%	18.6*	?	1.7%	39.7*
CCCC(=O)Nc1ccc2c(c1)nc(CCNC(=O)c1ccccc1)n2C	nt	0.0%	-3.7	-13.7%	12.2%	-12.3
COc1ccc(CN(C)C(=O)CSc2nnc(C3CC3)n2C2CC2)cc1	-20.7%	-13.6%	nt	-2.0%	5.1%	nt
